Results: PubChem BioAssay AID1159580 (chemical genetic matrix, 2015)
The whole screen tested about 5,500 compounds, of which about 2,000 (36%) were called active. Inconclusive results (about 18%) are left out. The list shows a part of the results. Unmarked numbers belong to inactive results. Rule as the data show it: active = normalized growth mostly below about 0.91 (no sharp cut-off); inconclusive = no clear call, values can overlap the other calls; inactive = mostly above about 0.92.

Assay: chemical genetic growth profiling, strain panel (AID 1159580);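 also: tested at 20 µM; growth read once vehicle control cultures reached saturation at 30 °C; 1 = growth at the plate median or of vehicle wells; lower values mean less growth of the strain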
Conditions: growth OD

With `C#C[C@]1(O)CCC2C3CCc4cc(O)ccc4C3CC[C@@]21C` (stereo partly drawn) the normalized growth (S. cerevisiae deletion strains, locus YJR043C, strain POL32, hits give low values) was 0.927, the normalized growth (S. cerevisiae deletion strains, locus YJR066W, strain TOR1, hits give low values) was 0.81 (active) and the normalized growth (S. cerevisiae deletion strains, locus YKL009W, strain mrt4, hits give low values) was 0.827 (active). It also gave a normalized growth (S. cerevisiae deletion strains, locus YKL068W, hits give low values) of 1.03, a normalized growth (S. cerevisiae deletion strains, locus YKL085W, strain MDH1 (second series), hits give low values) of 1.01 and a normalized growth (S. cerevisiae deletion strains, locus YKL085W, strain MDH1, hits give low values) of 1.01. The normalized growth (S. cerevisiae deletion strains, locus YKL160W, strain elf1, hits give low values) was 0.996, the normalized growth (S. cerevisiae deletion strains, locus YKR001C, strain vps1, hits give low values) was 0.959 and the normalized growth (S. cerevisiae deletion strains, locus YKR026C, strain gcn3, hits give low values) was 1.05. The normalized growth (S. cerevisiae deletion strains, locus YKR091W, strain srl3, hits give low values) was 1.02, the normalized growth (S. cerevisiae deletion strains, locus YLL001W, strain dnm1, hits give low values) was 1.05 and the normalized growth (S. cerevisiae deletion strains, locus YLL026W, hits give low values) was 1.01. It also gave a normalized growth (S. cerevisiae deletion strains, locus YLL041C, strain sdh2, hits give low values) of 1.03, a normalized growth (S. cerevisiae deletion strains, locus YLR027C, strain aat2, hits give low values) of 0.938 and a normalized growth (S. cerevisiae deletion strains, locus YLR039C, strain RIC1, hits give low values) of 0.766. It also gave a normalized growth (S. cerevisiae deletion strains, locus YLR058C, strain SHM2, hits give low values) of 0.995, a normalized growth (S. cerevisiae deletion strains, locus YLR102C, strain apc9, hits give low values) of 1.03 and a normalized growth (S. cerevisiae deletion strains, locus YLR113W, strain HOG1, hits give low values) of 1.05. The normalized growth (S. cerevisiae deletion strains, locus YLR221C, strain rsa3, hits give low values) was 0.965, the normalized growth (S. cerevisiae deletion strains, locus YLR258W, strain gsy2, hits give low values) was 0.982 and the normalized growth (S. cerevisiae deletion strains, locus YLR262C, strain YPT6 (second series), hits give low values) was 0.735 (active). For the same compound, the normalized growth (S. cerevisiae deletion strains, locus YLR262C, strain YPT6, hits give low values) was 0.683, the normalized growth (S. cerevisiae deletion strains, locus YLR268W, strain sec22, hits give low values) was 0.91 and the normalized growth (S. cerevisiae deletion strains, locus YLR320W, strain mms22, hits give low values) was 0.898. For the same compound, the normalized growth (S. cerevisiae deletion strains, locus YLR330W, strain CHS5, hits give low values) was 1.01, the normalized growth (S. cerevisiae deletion strains, locus YLR342W, strain FKS1 (second series), hits give low values) was 0.724 (active) and the normalized growth (S. cerevisiae deletion strains, locus YLR342W, strain FKS1, hits give low values) was 0.983. For the same compound, the normalized growth (S. cerevisiae deletion strains, locus YLR357W, strain rsc2, hits give low values) was 1.1, the normalized growth (S. cerevisiae deletion strains, locus YLR370C, strain arc18, hits give low values) was 1.03 and the normalized growth (S. cerevisiae deletion strains, locus YLR371W, strain rom2, hits give low values) was 1.03. The normalized growth (S. cerevisiae deletion strains, locus YLR384C, strain iki3, hits give low values) was 1.04, the normalized growth (S. cerevisiae deletion strains, locus YLR418C, strain cdc73, hits give low values) was 0.791 (active) and the normalized growth (S. cerevisiae deletion strains, locus YML016C, strain PPZ1, hits give low values) was 1.03. It also gave a normalized growth (S. cerevisiae deletion strains, locus YML032C, strain rad52, hits give low values) of 0.913, a normalized growth (S. cerevisiae deletion strains, locus YML120C, strain ndi1, hits give low values) of 0.985 and a normalized growth (S. cerevisiae deletion strains, locus YML124C, strain tub3, hits give low values) of 1.03. For the same compound, the normalized growth (S. cerevisiae deletion strains, locus YMR058W, strain fet3, hits give low values) was 0.947, the normalized growth (S. cerevisiae deletion strains, locus YMR078C, strain ctf18, hits give low values) was 1.02 and the normalized growth (S. cerevisiae deletion strains, locus YMR125W, strain sto1, hits give low values) was 1.13 [resistant] (active). For the same compound, the normalized growth (S. cerevisiae deletion strains, locus YMR129W, hits give low values) was 1.02, the normalized growth (S. cerevisiae deletion strains, locus YMR205C, strain PFK2, hits give low values) was 0.995 and the normalized growth (S. cerevisiae deletion strains, locus YMR223W, strain ubp8, hits give low values) was 0.948. The normalized growth (S. cerevisiae deletion strains, locus YMR231W, strain pep5, hits give low values) was 1.02, the normalized growth (S. cerevisiae deletion strains, locus YMR307W, strain GAS1, hits give low values) was 0.681 and the normalized growth (S. cerevisiae deletion strains, locus YNL067W, strain RPL9B, hits give low values) was 0.9. The normalized growth (S. cerevisiae deletion strains, locus YNL071W, strain lat1, hits give low values) was 0.97, the normalized growth (S. cerevisiae deletion strains, locus YNL183C, strain NPR1, hits give low values) was 0.91 and the normalized growth (S. cerevisiae deletion strains, locus YNL209W, strain ssb2, hits give low values) was 1.02. It also gave a normalized growth (S. cerevisiae deletion strains, locus YNL233W, strain BNI4, hits give low values) of 0.928, a normalized growth (S. cerevisiae deletion strains, locus YNL248C, strain rpa49, hits give low values) of 0.955 and a normalized growth (S. cerevisiae deletion strains, locus YNL250W, strain rad50, hits give low values) of 0.989. The normalized growth (S. cerevisiae deletion strains, locus YNL271C, strain bni1, hits give low values) was 0.968, the normalized growth (S. cerevisiae deletion strains, locus YNL298W, strain CLA4, hits give low values) was 0.909 and the normalized growth (S. cerevisiae deletion strains, locus YNL307C, strain MCK1, hits give low values) was 0.813 (active). For the same compound, the normalized growth (S. cerevisiae deletion strains, locus YNL322C, strain KRE1 (second series), hits give low values) was 1.03, the normalized growth (S. cerevisiae deletion strains, locus YNL322C, strain KRE1, hits give low values) was 1.01 and the normalized growth (S. cerevisiae deletion strains, locus YNR049C, strain mso1, hits give low values) was 1.04. The normalized growth (S. cerevisiae deletion strains, locus YNR052C, strain pop2, hits give low values) was 0.965, the normalized growth (S. cerevisiae deletion strains, locus YOL006C, strain TOP1, hits give low values) was 0.726 and the normalized growth (S. cerevisiae deletion strains, locus YOL012C, strain htz1) was 2.07. It also gave a normalized growth (S. cerevisiae deletion strains, locus YOL147C, strain pex11, hits give low values) of 1.02, a normalized growth (S. cerevisiae deletion strains, locus YOR001W, strain rrp6, hits give low values) of 0.939 and a normalized growth (S. cerevisiae deletion strains, locus YOR061W, strain CKA2, hits give low values) of 1.01. For the same compound, the normalized growth (S. cerevisiae deletion strains, locus YOR069W, strain VPS5, hits give low values) was 1.02, the normalized growth (S. cerevisiae deletion strains, locus YOR070C, strain gyp1, hits give low values) was 0.987 and the normalized growth (S. cerevisiae deletion strains, locus YOR080W, strain dia2, hits give low values) was 1.01. For the same compound, the normalized growth (S. cerevisiae deletion strains, locus YOR083W, strain WHI5, hits give low values) was 0.974, the normalized growth (S. cerevisiae deletion strains, locus YOR106W, strain vam3, hits give low values) was 0.938 and the normalized growth (S. cerevisiae deletion strains, locus YOR136W, strain idh2, hits give low values) was 1.01. For the same compound, the normalized growth (S. cerevisiae deletion strains, locus YOR144C, strain elg1, hits give low values) was 0.998, the normalized growth (S. cerevisiae deletion strains, locus YOR184W, strain ser1, hits give low values) was 0.624 (active) and the normalized growth (S. cerevisiae deletion strains, locus YOR231W, strain MKK1, hits give low values) was 0.95. The normalized growth (S. cerevisiae deletion strains, locus YOR265W, strain rbl2, hits give low values) was 1.03, the normalized growth (S. cerevisiae deletion strains, locus YOR270C, strain vph1, hits give low values) was 0.905 and the normalized growth (S. cerevisiae deletion strains, locus YOR290C, strain snf2, hits give low values) was 0.908. The normalized growth (S. cerevisiae deletion strains, locus YOR316C, strain cot1, hits give low values) was 1.04, the normalized growth (S. cerevisiae deletion strains, locus YPL051W, strain arl3, hits give low values) was 0.91 (active) and the normalized growth (S. cerevisiae deletion strains, locus YPL078C, strain atp4, hits give low values) was 0.915. For the same compound, the normalized growth (S. cerevisiae deletion strains, locus YPL106C, strain sse1, hits give low values) was 1.14, the normalized growth (S. cerevisiae deletion strains, locus YPL240C, strain hsp82, hits give low values) was 1.02 and the normalized growth (S. cerevisiae deletion strains, locus YPL241C, strain CIN2, hits give low values) was 1.03. For the same compound, the normalized growth (S. cerevisiae deletion strains, locus YPL256C, strain CLN2, hits give low values) was 1.03, the normalized growth (S. cerevisiae deletion strains, locus YPR119W, strain clb2, hits give low values) was 1.04 and the normalized growth (S. cerevisiae deletion strains, locus YPR141C, strain kar3, hits give low values) was 1.04. For the same compound, the normalized growth (S. cerevisiae deletion strains, locus YPR163C, strain tif3, hits give low values) was 0.934, the normalized growth (S. cerevisiae deletion strains, locus YPR167C, strain met16, hits give low values) was 1.01 and the normalized growth (S. cerevisiae deletion strains, strain wtn01, hits give low values) was 0.906. It also gave a normalized growth (S. cerevisiae strains, strain wild type, hits give low values) of 0.999.
